Measurements as given in PubChem BioAssay AID1159580 (chemical genetic matrix, 2015).
Where “and” joins values, the source holds several entries; their conditions need not be identical. Identical values can stand only once. Among all 5,500 compounds or so, about 2,000 (36%) were called active. About 18% were inconclusive and are not listed. Rule as the data show it: active = normalized growth mostly below about 0.91 (no sharp cut-off); inconclusive = no clear call, values can overlap the other calls; inactive = mostly above about 0.92. The list shows a part of the results.

Assay: chemical genetic growth profiling, strain panel (AID 1159580);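 also: tested at 20 µM; growth read once vehicle control cultures reached saturation at 30 °C; 1 = growth at the plate median or of vehicle wells; lower values mean less growth of the strain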
Conditions: S. cerevisiae deletion strains, growth OD
[1] = locus YAL013W, strain DEP1, hits give low values
[2] = locus YJR075W, strain HOC1, hits give low values
[3] = locus YNL128W, strain TEP1, hits give low values

Measured: normalized growth

Cc1[nH]ccc2c1[nH]c1cc(=O)ccc12
inactive: [1] 1.02 | locus YAL021C, strain ccr4, hits give low values 0.989 | locus YAL026C, strain drs2, hits give low values 1.01 | locus YAL030W, strain snc1, hits give low values 0.995 | locus YBL061C, strain skt5, hits give low values 0.993 | locus YBR009C, strain hhf1, hits give low values 1.01 | locus YBR021W, strain FUR4, hits give low values 1.03 | locus YBR023C, strain chs3, hits give low values 1 | locus YBR171W, strain sec66, hits give low values 0.999 | locus YBR229C, strain ROT2, hits give low values 1.01 | locus YBR231C, strain swc5, hits give low values 0.975 | locus YBR279W, strain paf1, hits give low values 1.01 | locus YCL011C, strain gbp2, hits give low values 1 | locus YCL016C, strain dcc1, hits give low values 1 | locus YCL029C, strain bik1, hits give low values 0.986 | locus YCL061C, strain MRC1, hits give low values 1 | locus YCL069W, strain vba3, hits give low values 0.995 | locus YCR088W, strain abp1, hits give low values 0.998 | locus YDL005C, strain med2, hits give low values 0.996 | locus YDL035C, strain GPR1, hits give low values 1.03 | locus YDL040C, strain nat1, hits give low values 0.993 | locus YDL074C, strain BRE1, hits give low values 1.04 | locus YDL101C, strain DUN1, hits give low values 1.01 | locus YDL185W, strain tfp1, hits give low values 0.996 | locus YDL192W, strain arf1, hits give low values 0.991 | locus YDR001C, strain nth1, hits give low values 1.01 | locus YDR069C, strain doa4, hits give low values 1.01 | locus YDR101C, strain arx1, hits give low values 0.985 | locus YDR137W, strain rgp1, hits give low values 1 | locus YDR150W, strain NUM1, hits give low values 1 | locus YDR159W, strain sac3, hits give low values 0.978 | locus YDR162C, strain NBP2, hits give low values 1.03 | locus YDR195W, strain ref2 0.996 | locus YDR297W, strain sur2, hits give low values 1 | locus YDR318W, strain mcm21, hits give low values 0.993 | locus YDR334W, strain swr1, hits give low values 1 | locus YDR335W, strain msn5, hits give low values 0.995 | locus YDR388W, hits give low values 0.988 | locus YDR392W, strain spt3, hits give low values 0.96 | locus YDR502C, strain sam2, hits give low values 0.992 | locus YEL003W, strain gim4, hits give low values 0.997 | locus YEL037C, strain rad23, hits give low values 0.993 | locus YEL061C, strain CIN8 (second series), hits give low values 0.989 | locus YEL061C, strain CIN8, hits give low values 1.01 | locus YER015W, strain faa2, hits give low values 1 | locus YER016W, strain bim1, hits give low values 0.997 | locus YER110C, hits give low values 0.98 | locus YER111C, strain swi4, hits give low values 0.989 | locus YER155C, strain BEM2 (second series), hits give low values 0.973 | locus YER155C, strain BEM2, hits give low values 1.02 | locus YER167W, strain BCK2, hits give low values 1.03 | locus YFR010W, strain ubp6, hits give low values 0.995 | locus YGL078C, strain dbp3, hits give low values 0.992 | locus YGL086W, strain mad1, hits give low values 1.01 | locus YGL167C, strain pmr1, hits give low values 0.993 | locus YGL173C, strain kem1, hits give low values 1 | locus YGL227W, strain vid30, hits give low values 0.995 | locus YGL240W, strain doc1, hits give low values 0.995 | locus YGL248W, strain PDE1, hits give low values 1.02 | locus YGL253W, strain hxk2, hits give low values 1 | locus YGR135W, strain pre9, hits give low values 0.999 | locus YGR252W, strain gcn5, hits give low values 1.01 | locus YHR013C, strain ard1, hits give low values 1 | locus YHR027C, strain rpn1, hits give low values 1 | locus YHR030C, strain SLT2, hits give low values 1.01 and 0.992 | locus YHR079C, strain IRE1 (second series), hits give low values 0.991 | locus YHR079C, strain IRE1, hits give low values 0.989 | locus YHR094C, strain hxt1, hits give low values 0.986 | locus YHR129C, strain ARP1, hits give low values 1.03 | locus YHR142W, strain chs7, hits give low values 1 | locus YHR200W, strain rpn10, hits give low values 0.993 | locus YIL066C, strain RNR3, hits give low values 1.04 | locus YIL073C, strain SPO22, hits give low values 1.02 | locus YIL125W, strain kgd1, hits give low values 0.993 | locus YIR030C, strain dcg1, hits give low values 0.991 | locus YJL092W, strain hpr5, hits give low values 0.999 | locus YJL095W, strain BCK1 (second series), hits give low values 0.995 | locus YJL095W, strain BCK1, hits give low values 1.01 and 1.02 | locus YJL115W, strain asf1, hits give low values 0.994 | locus YJL129C, strain trk1, hits give low values 1 | locus YJL134W, strain LCB3, hits give low values 1 | locus YJL154C, strain vps35, hits give low values 0.997 | locus YJL164C, strain tpk1, hits give low values 0.996 | locus YJL166W, strain qcr8, hits give low values 0.995 | locus YJL168C, strain set2, hits give low values 0.986 | locus YJL187C, strain SWE1 (second series), hits give low values 1.02 | locus YJL187C, strain SWE1, hits give low values 0.996 | locus YJR043C, strain POL32, hits give low values 1.04 | locus YJR066W, strain TOR1, hits give low values 0.947 | [2] 1.02 | locus YKL009W, strain mrt4, hits give low values 0.995 | locus YKL068W, hits give low values 0.997 | locus YKL085W, strain MDH1 (second series), hits give low values 1.01 | locus YKL085W, strain MDH1, hits give low values 1.01 | locus YKL160W, strain elf1, hits give low values 1 | locus YKL190W, strain CNB1, hits give low values 0.987 | locus YKR001C, strain vps1, hits give low values 0.987 | locus YKR026C, strain gcn3, hits give low values 1 | locus YKR091W, strain srl3, hits give low values 0.992 | locus YLL001W, strain dnm1, hits give low values 0.994 | locus YLL026W, hits give low values 1 | locus YLL041C, strain sdh2, hits give low values 0.999 | locus YLR027C, strain aat2, hits give low values 0.998 | locus YLR039C, strain RIC1, hits give low values 1.06 | locus YLR058C, strain SHM2, hits give low values 1.01 | locus YLR102C, strain apc9, hits give low values 0.993 | locus YLR113W, strain HOG1, hits give low values 1.02 | locus YLR221C, strain rsa3, hits give low values 1.01 | locus YLR258W, strain gsy2, hits give low values 0.995 | locus YLR262C, strain YPT6 (second series), hits give low values 0.998 | locus YLR262C, strain YPT6, hits give low values 1.09 | locus YLR268W, strain sec22, hits give low values 0.984 | locus YLR320W, strain mms22, hits give low values 0.999 | locus YLR330W, strain CHS5, hits give low values 1 | locus YLR342W, strain FKS1 (second series), hits give low values 1.03 | locus YLR342W, strain FKS1, hits give low values 0.994 | locus YLR357W, strain rsc2, hits give low values 0.99 | locus YLR370C, strain arc18, hits give low values 1 | locus YLR371W, strain rom2, hits give low values 0.983 | locus YLR384C, strain iki3, hits give low values 0.999 | locus YLR418C, strain cdc73, hits give low values 0.997 | locus YML016C, strain PPZ1, hits give low values 1.01 | locus YML032C, strain rad52, hits give low values 0.999 | locus YML120C, strain ndi1, hits give low values 0.992 | locus YML124C, strain tub3, hits give low values 1 | locus YMR058W, strain fet3, hits give low values 1 | locus YMR078C, strain ctf18, hits give low values 0.985 | locus YMR125W, strain sto1, hits give low values 0.986 | locus YMR129W, hits give low values 0.995 | locus YMR205C, strain PFK2, hits give low values 0.983 | locus YMR223W, strain ubp8, hits give low values 1.01 | locus YMR231W, strain pep5, hits give low values 0.999 | locus YMR307W, strain GAS1, hits give low values 1.09 | locus YNL067W, strain RPL9B, hits give low values 1 | locus YNL071W, strain lat1, hits give low values 1 | [3] 1.02 | locus YNL153C, strain GIM3, hits give low values 1 | locus YNL183C, strain NPR1, hits give low values 0.97 | locus YNL209W, strain ssb2, hits give low values 1 | locus YNL233W, strain BNI4, hits give low values 1.01 | locus YNL248C, strain rpa49, hits give low values 0.995 | locus YNL250W, strain rad50, hits give low values 1.01 | locus YNL271C, strain bni1, hits give low values 0.988 | locus YNL298W, strain CLA4, hits give low values 1.02 | locus YNL307C, strain MCK1, hits give low values 0.988 | locus YNL322C, strain KRE1 (second series), hits give low values 0.997 | locus YNR049C, strain mso1, hits give low values 1 | locus YNR052C, strain pop2, hits give low values 1 | locus YOL012C, strain htz1 0.948 | locus YOL147C, strain pex11, hits give low values 0.986 | locus YOR001W, strain rrp6, hits give low values 0.999 | locus YOR061W, strain CKA2, hits give low values 1.01 | locus YOR069W, strain VPS5, hits give low values 1.01 | locus YOR070C, strain gyp1, hits give low values 0.998 | locus YOR080W, strain dia2, hits give low values 0.996 | locus YOR083W, strain WHI5, hits give low values 0.993 | locus YOR106W, strain vam3, hits give low values 1 | locus YOR136W, strain idh2, hits give low values 0.991 | locus YOR144C, strain elg1, hits give low values 0.983 | locus YOR184W, strain ser1, hits give low values 1 | locus YOR231W, strain MKK1, hits give low values 1.01 | locus YOR265W, strain rbl2, hits give low values 0.996 | locus YOR270C, strain vph1, hits give low values 1.01 | locus YOR290C, strain snf2, hits give low values 0.989 | locus YOR316C, strain cot1, hits give low values 0.991 | locus YPL051W, strain arl3, hits give low values 1 | locus YPL078C, strain atp4, hits give low values 1.01 | locus YPL106C, strain sse1, hits give low values 0.987 | locus YPL240C, strain hsp82, hits give low values 0.99 | locus YPL256C, strain CLN2, hits give low values 1.03 | locus YPR119W, strain clb2, hits give low values 0.987 | locus YPR141C, strain kar3, hits give low values 0.994 | locus YPR163C, strain tif3, hits give low values 0.986 | locus YPR167C, strain met16, hits give low values 0.996 | strain wtn01, hits give low values 0.984

COc1cc(=O)n(C)c2c(OCC(O)C(C)(C)O)cccc12 (stereo unspecified)
inactive: [1] 1.03 | locus YAL040C, strain CLN3, hits give low values 0.99 | locus YCL061C, strain MRC1 (second series), hits give low values 1.01 | locus YDR363W, strain ESC2, hits give low values 1.01 | locus YER002W, strain NOP16, hits give low values 0.999 | [2] 1.01 | [3] 0.99 | locus YNL175C, strain NOP13, hits give low values 1 | locus YNL197C, strain WHI3, hits give low values 1.02 | locus YNL224C, strain SQS1, hits give low values 1.01 | locus YOR083W, strain WHI5 (second series), hits give low values 1.02
